The values that follow come from PubChem BioAssay (NCI).

SMILES strings stand for the structures. About 83,000 compounds went through this panel and 20% of them were active in at least one assay; those are over-represented in the sample as a whole.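 Results are percent growth after 48 hours of single-concentration exposure. 100 means growth as in untreated cells, lower positive values show inhibition; negative values down to -100 show cell death.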 Values without a mark were called inactive. Active and inactive are the calls of the source. The calls were made as follows: active = growth percent below 10; inactive = the rest.

The test system of the first assay is NCI-H460 lung. Description: NCI-60 one-dose screen, 48 h (100 = growth as untreated, 0 = no growth, -100 = all killed). The settings on record: 10 µM unless noted.
Regarding `CCCCCCNc1cc(C)nc2ccc(OC)cc12`, the growth was 61.6%.

For `Cc1ccc(C)c2c1C(=O)OC2=O`, the growth is 111%.

Take `CCN(CC)CCCNC(=O)c1ccc(N)cc1O`: the growth was 108%.

Turning to `O=[N+]([O-])c1ccc(-c2cc3c(Nc4ccc(OCc5cccc(Cl)c5)c(Cl)c4)ncnc3s2)cc1`, the growth is 32%.

For the compound `COC(=O)Nc1nc2ccc(C(=O)C3CC3)cc2[nH]1`, the growth was 2.65% (active).

For the compound `CCOC(=O)C(O)C(O)(c1ccccc1)c1ccccc1` (stereo not drawn), the growth is 110%.

With `N#Cc1cnn2c(-c3ccc(Cl)cc3)nc(NC3CC3)nc12`, the growth was 100%.

With `O=C(C[C@@]1(O)C(=O)Nc2c(Cl)ccc(Cl)c21)c1ccc(C2CC2)cc1`, the growth was 6.3% (active).

On to `CN(CCC(=O)/C(=C\c1ccccc1)c1ccc(Cl)cc1)Cc1ccccc1`, for which the growth is 42.2%.

Regarding `CC1=NN(c2cccc(Cl)c2)C(=O)/C1=C\c1cn(CC(O)CN2CCCCC2)c2ccccc12` (stereo not drawn), the growth is 44.8%.

Take `O=C(NCOC(O)C(Cl)(Cl)Cl)NCOC(O)C(Cl)(Cl)Cl` (stereo not drawn): the growth was 112%.

As to `Cc1nn(-c2ccccc2)c2c1C(c1ccc([N+](=O)[O-])cc1)C(C#N)=C(N)O2` (stereo not drawn), the growth was 108%.

As to `O=[N+]([O-])c1ccccc1C(O)Cc1ccc2ccccc2n1` (stereo not drawn), the growth is 97.4%.

In the case of `N#Cc1cnn2c(-c3ccc(Cl)cc3)nc(NCCc3ccccc3)nc12`, the growth was 99%.

In the case of `CCOC(=O)C(=CNc1ccccc1[N+](=O)[O-])C(=O)OCC`, the growth is 105%.

In the case of `Cc1ccc(NSc2ccccc2[N+](=O)[O-])cc1`, the growth is 14.7%.

With `CN(C)CCC(O)(Cc1ccccc1)c1ccccc1` (stereo not drawn), the growth is 112%.

On to `CCOc1cc(N)ccc1C(=O)NCCCN(CC)CC`, for which the growth is 110%.

`COc1ccc(-c2nnc(SCC(=O)NC3=NN=C(c4ccccc4)CS3)o2)cc1`: the growth was 101%.

In the case of `C#C[C@]1(O)CC[C@H]2[C@@H]3CC=C4c5sc(N=C(N)N)nc5CC[C@]4(C)[C@H]3CC[C@@]21C`, the growth is -14.5% (active).

On to `CCCCCCCCN(CCCCCCCC)C(=N)c1ccnc2ccccc12`, for which the growth was -78% (active).

Take `COc1cc(-c2ccc(N=Nc3c(O)c(C(=O)Nc4ccccc4OC)cc4ccccc34)c(OC)c2)ccc1N=Nc1c(O)c(C(=O)Nc2ccccc2OC)cc2ccccc12`: the growth was 99.6%.

For `O=C1c2ccccc2C2(c3ccc(O)cc3)c3ccccc3Oc3cccc1c32` (stereo not drawn), the growth was 11.3%.

For `Cc1c(Cl)cccc1NS(=O)(=O)c1ccccc1`, the growth was 112%.

For the compound `CN(C)c1cnccn1`, the growth was 93.8%.

Regarding `Fc1ccc(Nc2nc3nonc3nc2Nc2ccc(F)cc2)cc1`, the growth is 1.64% (active).

For `Cc1nc2ccccc2c(/C=C/c2ccc(Cl)cc2)c1C(=O)/C=C/c1ccc(Cl)cc1`, the growth is -76.3% (active).

With `Fc1ccc(Nc2nc(Nc3ccc(-c4nc5ccccc5[nH]4)cc3)c3cn[nH]c3n2)cc1`, the growth was 47.5%.

As to `Nc1ccc(-c2cc3c(Nc4ccc(OCc5cccc(F)c5)c(Cl)c4)ncnc3s2)cc1`, the growth was 36.5%.

For the compound `O=[N+]([O-])c1ccc(-c2cc3c(Nc4ccc(Cl)c(C(F)(F)F)c4)ncnc3s2)cc1`, the growth is 4.13% (active).

Consider `O=[N+]([O-])c1ccc(-c2cc3c(Nc4ccc(Sc5nc6ccccc6s5)c(Cl)c4)ncnc3s2)cc1`, for which the growth is 11.8%.

As for `CCOC(=O)N1CCc2c(sc3c2C(=O)N[C@H](c2ccc(OC)cc2)N3)C1`, the growth is 104%.

Consider `Cc1cn(C2CCCCC2)c(=O)[nH]c1=O`, for which the growth was 117%.

For `Cc1csc(NC(=O)c2sc3nc(-c4cccs4)ccc3c2N)n1`, the growth is 99.3%.

Consider `Clc1ccc(-c2nc(NCCc3ccccc3)nc3c(NCCc4ccccc4)cnn23)cc1`, for which the growth was 16.3%.

Regarding `Cc1nc(C)c(-c2nn3c(-c4cccc(F)c4)nnc3s2)s1`, the growth is 102%.

Regarding `COc1ccc(-c2nnc(-c3ccc4c(c3)nc(-c3ccccc3)n4C3CCCCC3)o2)cc1`, the growth was 64.4%.

`Cc1cc2c(F)c(Oc3ncnc(Nc4ccc(N5C[C@@H](C)N[C@@H](C)C5)cc4)c3C#N)cc(F)c2[nH]1`: the growth was 6.38% (active).

With `CCN(CC)CCCNC(=O)c1ccc(N)cc1`, the growth was 103%.

The next assay concerns HOP-92 NSCLC. Described as above. Particulars: 10 µM unless noted.
As to `CCCCCCNc1cc(C)nc2ccc(OC)cc12`, the growth was 39.3%.

On to `Cc1ccc(C)c2c1C(=O)OC2=O`, for which the growth is 128%.

With `CCN(CC)CCCNC(=O)c1ccc(N)cc1O`, the growth was 89.6%.

On to `O=[N+]([O-])c1ccc(-c2cc3c(Nc4ccc(OCc5cccc(Cl)c5)c(Cl)c4)ncnc3s2)cc1`, for which the growth was 80.3%.

`COC(=O)Nc1nc2ccc(C(=O)C3CC3)cc2[nH]1`: the growth is 53.5%.

On to `CCOC(=O)C(O)C(O)(c1ccccc1)c1ccccc1` (stereo not drawn), for which the growth was 113%.

As to `N#Cc1cnn2c(-c3ccc(Cl)cc3)nc(NC3CC3)nc12`, the growth was 97.5%.

In the case of `O=C(C[C@@]1(O)C(=O)Nc2c(Cl)ccc(Cl)c21)c1ccc(C2CC2)cc1`, the growth was 75.5%.

As for `CN(CCC(=O)/C(=C\c1ccccc1)c1ccc(Cl)cc1)Cc1ccccc1`, the growth is 82.9%.

As to `CC1=NN(c2cccc(Cl)c2)C(=O)/C1=C\c1cn(CC(O)CN2CCCCC2)c2ccccc12` (stereo not drawn), the growth is 56.3%.

For `O=C(NCOC(O)C(Cl)(Cl)Cl)NCOC(O)C(Cl)(Cl)Cl` (stereo not drawn), the growth was 119%.

For the compound `Cc1nn(-c2ccccc2)c2c1C(c1ccc([N+](=O)[O-])cc1)C(C#N)=C(N)O2` (stereo not drawn), the growth is 91.7%.

Turning to `O=[N+]([O-])c1ccccc1C(O)Cc1ccc2ccccc2n1` (stereo not drawn), the growth is 77.5%.

Regarding `N#Cc1cnn2c(-c3ccc(Cl)cc3)nc(NCCc3ccccc3)nc12`, the growth is 92.6%.

Consider `CCOC(=O)C(=CNc1ccccc1[N+](=O)[O-])C(=O)OCC`, for which the growth is 80.6%.

In the case of `Cc1ccc(NSc2ccccc2[N+](=O)[O-])cc1`, the growth was 37.7%.

Consider `CN(C)CCC(O)(Cc1ccccc1)c1ccccc1` (stereo not drawn), for which the growth is 106%.

Regarding `CCOc1cc(N)ccc1C(=O)NCCCN(CC)CC`, the growth was 90.6%.

Turning to `COc1ccc(-c2nnc(SCC(=O)NC3=NN=C(c4ccccc4)CS3)o2)cc1`, the growth was 98.5%.

On to `C#C[C@]1(O)CC[C@H]2[C@@H]3CC=C4c5sc(N=C(N)N)nc5CC[C@]4(C)[C@H]3CC[C@@]21C`, for which the growth is 32.7%.

Turning to `CCCCCCCCN(CCCCCCCC)C(=N)c1ccnc2ccccc12`, the growth was -21.2% (active).

In the case of `COc1cc(-c2ccc(N=Nc3c(O)c(C(=O)Nc4ccccc4OC)cc4ccccc34)c(OC)c2)ccc1N=Nc1c(O)c(C(=O)Nc2ccccc2OC)cc2ccccc12`, the growth is 77.6%.

On to `O=C1c2ccccc2C2(c3ccc(O)cc3)c3ccccc3Oc3cccc1c32` (stereo not drawn), for which the growth is 29.9%.

Regarding `Cc1c(Cl)cccc1NS(=O)(=O)c1ccccc1`, the growth was 89.2%.

For the compound `CN(C)c1cnccn1`, the growth is 94.4%.

Take `Fc1ccc(Nc2nc3nonc3nc2Nc2ccc(F)cc2)cc1`: the growth is -30.5% (active).

For the compound `Cc1nc2ccccc2c(/C=C/c2ccc(Cl)cc2)c1C(=O)/C=C/c1ccc(Cl)cc1`, the growth is -59.9% (active).

Turning to `Fc1ccc(Nc2nc(Nc3ccc(-c4nc5ccccc5[nH]4)cc3)c3cn[nH]c3n2)cc1`, the growth was 79%.

Consider `Nc1ccc(-c2cc3c(Nc4ccc(OCc5cccc(F)c5)c(Cl)c4)ncnc3s2)cc1`, for which the growth was 45.8%.

Consider `O=[N+]([O-])c1ccc(-c2cc3c(Nc4ccc(Cl)c(C(F)(F)F)c4)ncnc3s2)cc1`, for which the growth was -14.3% (active).

Regarding `O=[N+]([O-])c1ccc(-c2cc3c(Nc4ccc(Sc5nc6ccccc6s5)c(Cl)c4)ncnc3s2)cc1`, the growth is 56.6%.

On to `CCOC(=O)N1CCc2c(sc3c2C(=O)N[C@H](c2ccc(OC)cc2)N3)C1`, for which the growth is 92.6%.

Turning to `Cc1cn(C2CCCCC2)c(=O)[nH]c1=O`, the growth was 97.4%.

For the compound `Cc1csc(NC(=O)c2sc3nc(-c4cccs4)ccc3c2N)n1`, the growth was 84.7%.

Regarding `Clc1ccc(-c2nc(NCCc3ccccc3)nc3c(NCCc4ccccc4)cnn23)cc1`, the growth is 97.7%.

As to `Cc1nc(C)c(-c2nn3c(-c4cccc(F)c4)nnc3s2)s1`, the growth is 86.2%.

For `COc1ccc(-c2nnc(-c3ccc4c(c3)nc(-c3ccccc3)n4C3CCCCC3)o2)cc1`, the growth was 57%.

In the case of `Cc1cc2c(F)c(Oc3ncnc(Nc4ccc(N5C[C@@H](C)N[C@@H](C)C5)cc4)c3C#N)cc(F)c2[nH]1`, the growth was 89.1%.

With `CCN(CC)CCCNC(=O)c1ccc(N)cc1`, the growth is 101%.
